Our source for the Potency and outcome values is PubChem BioAssay (Tox21).

Test [1] is described as follows: qHTS assay for small molecules that induce genotoxicity in human embryonic kidney cells expressing luciferase-tagged ATAD5 (AID 651632). Further: nearly all actives have a fitted effect of over 15% in size. Put shortly: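 Cells were seeded at 2,000 per well, dosed with compound, and incubated 16 hr at 37C in 5% CO2. Luciferase activity was then quantified after a 30 min room-temperature incubation with Amplite.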
Test [2] can be described thus: qHTS assay for small molecules that induce genotoxicity in human embryonic kidney cells expressing luciferase-tagged ATAD5 - cell viability (AID 651634; calls by dose curve; further: nearly all actives have a fitted effect of over 25% in size; further: potency means the concentration at half of the fitted maximal effect). Put shortly: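 Cells (HEK293T, luciferase-tagged ATAD5) are seeded at 2,000 per well, dosed with compound or DMSO vehicle, and incubated 15.5 hr at 37C and 5% CO2. CellTiter-Fluor is added for 30 min before fluorescence is measured.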

Test [3] is described as follows: qHTS assay for small molecule disruptors of the mitochondrial membrane potential - cell viability (AID 720634; calls by dose curve;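 further: human HepG2 liver cancer cells; series mostly up to about 83 µM; nearly all actives have a fitted effect of over 20% in size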). The method, boiled down: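 Cytotoxicity was measured by ATP quantitation in HepG2 wells that had first been treated with compound for 1 hr and stained with m-MPI dye; CellTiter-Glo incubation was 30 min at room temperature.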
Test [4] in a line: qHTS assay to test for compound auto fluorescence at 590 nm (red) in HepG2 cells (AID 720674). Put shortly:
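Red autofluorescence (Ex/Em 540/590 nm, Rose Bengal sodium equivalents) was measured in HepG2 cells, 2,000 per well in MEM plus 10% FBS, plated overnight at 37 C. Readings were taken 1 hr after adding 23 nL compound or DMSO, at 37 C and 5% CO2.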

Test [5] is described as follows: qHTS assay to test for compound auto fluorescence at 460 nm (blue) in HEK293 cells (AID 720678). The method, boiled down: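 Blue-channel (Ex/Em 405/460 nm) intensity measured in HEK293 cultures after overnight compound exposure at 37C; signal expressed relative to triamterene. Cells plated 2,000 per well in 10% dialyzed FBS medium and allowed 4-5 hr to attach.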

Test [6] in a line: qHTS assay to test for compound auto fluorescence at 535 nm (green) in HEK293 cells (AID 720680).
A short description of test [7]: qHTS assay to test for compound auto fluorescence at 460 nm (blue) in HEK293 cell free culture (AID 720681). Put shortly:
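Blue fluorescence (Ex 405/Em 460 nm, triamterene-equivalent) was read immediately after pin transfer of compound or DMSO into medium (DMEM, 10% FBS) without cells.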

A short description of test [8]: qHTS assay to test for compound auto fluorescence at 535 nm (green) in HEK293 cell free culture (AID 720682). Put shortly: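 Measurement is a direct plate read of green fluorescence (485 nm in, 535 nm out) after compound addition to serum-supplemented DMEM lacking cells, with fluorescein used to express intensities.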
Test [9] can be described thus: qHTS assay to test for compound auto fluorescence at 590 nm (red) in HEK293 cell free culture (AID 720683). The method, boiled down: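 Red-channel autofluorescence of compounds in culture medium (DMEM, 10% FBS), no cells, measured at 540/590 nm. Rose Bengal sodium is the reference fluorophore for equivalence.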
Test [10] is described as follows: qHTS assay to test for compound auto fluorescence at 590 nm (red) in HepG2 cell free culture (AID 720684). Put shortly: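 Cell-free; medium MEM + 10% FBS; compound or DMSO added by pintool; read Ex 540/Em 590 nm; Rose Bengal sodium as red reference fluorophore.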
Test [11] can be described thus: qHTS assay to test for compound auto fluorescence at 460 nm (blue) in HepG2 cell free culture (AID 720685). Put shortly:
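Cell-free plates of MEM plus 10% FBS received 23 nL compound or DMSO vehicle; blue-channel (405/460 nm) intensity scored against triamterene as reference fluorophore.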

The nature of test [12]: qHTS assay to test for compound auto fluorescence at 460 nm (blue) in HepG2 cells (AID 720687). Put shortly:
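Blue-channel autofluorescence (Ex/Em 405/460 nm, triamterene-equivalent) was measured after 1 hr compound exposure at 37 C, 5% CO2. Cells were HepG2, plated overnight at 37 C in MEM plus 10% FBS.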

The nature of test [13]: qHTS assay to identify small molecule antagonists of the glucocorticoid receptor (GR) signaling pathway - cell viability counter screen (AID 720693). Further: nearly all actives have a fitted effect of over 55% in size. Further: potency means the concentration at half of the fitted maximal effect.
The target of test [14] is Aromatase (Homo sapiens) (UniProt P11511). As to the kind of experiment: qHTS assay to identify aromatase inhibitors (AID 743083). Further: nearly all actives have a fitted effect of over 55% in size. Further: potency means the concentration at half of the fitted maximal effect.
Test [15] is described as follows: qHTS assay to identify aromatase inhibitors - cell viability counter screen (AID 743084).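 Further: cells stimulated with testosterone during compound exposure; nearly all actives have a fitted effect of over 55% in size.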
Test [16] deals with Aryl hydrocarbon receptor (Homo sapiens) (UniProt P35869). As to the kind of experiment: qHTS assay to identify small molecule that activate the aryl hydrocarbon receptor (AhR) signaling pathway (AID 743085).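 Further: HG2L7.5c1 human HepG2 liver cells with stably integrated DRE-driven firefly reporter; series mostly up to about 70 µM; nearly all actives have a fitted effect of over 15% in size.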 Put shortly: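 24 h compound exposure, 37C, HepG2-derived HG2L7.5c1 cells with DRE-responsive luciferase. Readouts: fluorescence viability, then luminescence at room temperature after 30 min.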

A short description of test [17]: qHTS assay to identify small molecule antagonists of the thyroid receptor (TR) signaling pathway - cell viability counter screen (AID 743064). Further: nearly all actives have a fitted effect of over 50% in size. The method, boiled down: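 Compounds were tested on GH3.TRE-Luc cells in the presence of T3 at 1 nM final. Following 23.5 h at 37 °C, cell viability was quantified by CellTiter-Fluor.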
Test [18] has as its target Acetylcholinesterase (Homo sapiens) (UniProt P22303). Kind of test: Acetylcholinesterase (AChE) small molecule antagonists: colormetric cell-based qHTS assay (AID 1347395; calls by dose curve; further: nearly all actives have a fitted effect of over 30% in size). The method, boiled down:
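In this cell-based qHTS, attached SH-SY5Y cells were treated with test chemicals for 30 min, after which acetylthiocholine hydrolysis was followed by DTNB colour development over 90 min at 37 C.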

Test [19] shares this target. Kind of test: Acetylcholinesterase (AChE) small molecule antagonists: enzyme-based qHTS assay (AID 1347397; calls by dose curve; further: nearly all actives have a fitted effect of over 55% in size). Particulars: Potency: AChE enzyme activity inhibition; outcome: AChE enzyme activity inhibition. The method, boiled down:
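Colorimetric DTNB readout of acetylthiocholine hydrolysis, 10 min at room temperature, after 30 min room-temperature exposure of 50 mU/mL recombinant human enzyme to compound; DMSO vehicle control.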

Test [20] shares this target. As to the kind of experiment: Acetylcholinesterase (AChE) small molecule antagonists: fluorescence cell-based qHTS assay (AID 1347398; calls by dose curve; further: nearly all actives have a fitted effect of over 50% in size). Particulars: Potency: AChE activity; outcome: AChE activity. The method, boiled down: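 Cellular AChE activity read as thiocholine from acetylthiocholine hydrolysis, detected by Thiolite Green fluorescence at 490/520 nm after 40 min at room temperature. Compounds were pre-incubated 30 min at 37 C on adherent SH-SY5Y cells.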

SMILES strings stand for the structures. Unmarked numbers belong to inactive results. Inconclusive results are not listed. Calls of active or inactive are those of the source. Unless noted, the call rests on the fitted dose curve; in most records, active means well fitted curve in the direction sought with a large enough effect in the repeat runs; inconclusive means weak or mixed curves; inactive means no such curve, though single readings can be large; an effect the other way counts as inactive or inconclusive.

Chain of Aromatase (Homo sapiens) (P11511 whole entry, looked up): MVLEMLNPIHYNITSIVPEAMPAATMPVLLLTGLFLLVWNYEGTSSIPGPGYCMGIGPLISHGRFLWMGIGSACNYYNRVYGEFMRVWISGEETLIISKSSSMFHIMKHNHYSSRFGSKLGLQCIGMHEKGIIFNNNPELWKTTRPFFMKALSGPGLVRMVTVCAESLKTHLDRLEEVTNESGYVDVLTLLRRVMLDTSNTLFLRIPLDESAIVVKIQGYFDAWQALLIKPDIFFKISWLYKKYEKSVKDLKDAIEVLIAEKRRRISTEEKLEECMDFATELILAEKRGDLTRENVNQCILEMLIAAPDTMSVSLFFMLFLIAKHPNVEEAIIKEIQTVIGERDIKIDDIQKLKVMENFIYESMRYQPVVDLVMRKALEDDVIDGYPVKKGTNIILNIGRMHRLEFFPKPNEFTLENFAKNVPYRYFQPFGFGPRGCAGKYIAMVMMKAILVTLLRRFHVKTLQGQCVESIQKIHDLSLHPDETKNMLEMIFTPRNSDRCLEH
Chain of Aryl hydrocarbon receptor (Homo sapiens) (P35869 whole entry, looked up): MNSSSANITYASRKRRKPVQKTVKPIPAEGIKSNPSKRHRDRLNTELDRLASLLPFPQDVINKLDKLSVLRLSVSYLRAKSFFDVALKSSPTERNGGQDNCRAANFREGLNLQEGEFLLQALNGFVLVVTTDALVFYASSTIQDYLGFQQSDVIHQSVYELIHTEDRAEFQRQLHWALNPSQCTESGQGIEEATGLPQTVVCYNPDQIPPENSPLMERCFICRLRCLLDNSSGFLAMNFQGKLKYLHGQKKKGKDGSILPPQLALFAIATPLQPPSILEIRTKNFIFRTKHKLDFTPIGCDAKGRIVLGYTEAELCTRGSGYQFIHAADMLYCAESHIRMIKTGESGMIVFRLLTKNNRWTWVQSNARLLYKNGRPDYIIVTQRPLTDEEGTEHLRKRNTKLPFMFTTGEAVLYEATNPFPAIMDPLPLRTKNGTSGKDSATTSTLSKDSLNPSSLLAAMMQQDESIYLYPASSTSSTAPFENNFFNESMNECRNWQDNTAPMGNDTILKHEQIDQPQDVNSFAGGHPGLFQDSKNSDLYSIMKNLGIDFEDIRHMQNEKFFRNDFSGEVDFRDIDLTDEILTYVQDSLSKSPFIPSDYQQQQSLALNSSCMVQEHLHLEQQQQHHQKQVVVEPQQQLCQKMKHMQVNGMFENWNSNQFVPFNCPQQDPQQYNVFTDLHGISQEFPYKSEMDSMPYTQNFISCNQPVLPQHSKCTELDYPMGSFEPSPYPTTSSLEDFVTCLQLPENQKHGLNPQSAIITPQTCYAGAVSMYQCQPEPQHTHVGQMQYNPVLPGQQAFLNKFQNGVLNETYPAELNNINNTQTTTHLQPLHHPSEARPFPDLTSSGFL
Chain of Acetylcholinesterase (Homo sapiens) (P22303 whole entry, looked up): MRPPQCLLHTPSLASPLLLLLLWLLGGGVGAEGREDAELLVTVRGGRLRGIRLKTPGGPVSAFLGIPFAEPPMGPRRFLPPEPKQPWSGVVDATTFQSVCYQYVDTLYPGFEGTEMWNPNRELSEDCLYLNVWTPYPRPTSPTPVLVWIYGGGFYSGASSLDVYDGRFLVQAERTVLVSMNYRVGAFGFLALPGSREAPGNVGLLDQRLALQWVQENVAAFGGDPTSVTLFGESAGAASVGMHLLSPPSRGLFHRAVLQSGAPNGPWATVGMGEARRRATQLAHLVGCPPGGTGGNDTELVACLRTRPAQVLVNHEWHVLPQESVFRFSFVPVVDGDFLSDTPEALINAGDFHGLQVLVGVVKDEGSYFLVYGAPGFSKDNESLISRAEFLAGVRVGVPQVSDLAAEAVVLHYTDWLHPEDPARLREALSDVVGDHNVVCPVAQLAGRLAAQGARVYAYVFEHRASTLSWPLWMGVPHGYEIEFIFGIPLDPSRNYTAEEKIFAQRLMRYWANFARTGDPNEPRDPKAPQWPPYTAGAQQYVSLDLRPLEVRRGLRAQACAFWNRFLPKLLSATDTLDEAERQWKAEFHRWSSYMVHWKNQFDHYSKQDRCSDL

In the case of `Clc1ccc(C(Cn2ccnc2)OCc2csc3c(Cl)cccc23)c(Cl)c1` (stereo not drawn), the Potency result in test [1], in test [2], in [3], in test [5], in test [6] and in test [7] was “inactive” in each case. Also, the Potency entry in [8], in test [11], in test [12], in [13], in [15] and in test [16] was “inactive” in each case. Further, the outcome in test [4], in test [9] and in test [10] was inactive. For the same compound, in [14], the Potency was 4030 nM (active).
As to `CCCCCCCCCC(=O)O[C@H]1CC[C@H]2[C@@H]3CCC4=CC(=O)CC[C@]4(C)[C@H]3CC[C@]12C`, the Potency result in [1], in [2], in test [3], in test [5], in test [6] and in test [7] was “inactive” in each case. The Potency result in test [8], in test [11], in [12], in test [13], in test [14] and in test [15] was “inactive” in each case. Also, the Potency result in test [16] is “inactive”. Besides, the call in test [4] and in test [9] was inactive.
Turning to `CO[C@H]1[C@@H](O)C[C@H](O[C@H]2[C@@H](O)C[C@H](O[C@H]3[C@@H](O)C[C@H](O[C@H]4CC[C@@]5(C)[C@H](CC[C@@H]6[C@@H]5C[C@@H](O)[C@]5(C)[C@@H](C7=CC(=O)OC7)CC[C@]65O)C4)O[C@@H]3C)O[C@@H]2C)O[C@@H]1C`, the Potency result in test [1], in [3], in test [5], in test [6], in [7] and in [8] was “inactive” each time. The Potency entry in [11], in test [12], in [17], in test [14], in [15] and in [16] was “inactive” throughout. For the same compound, the results for the Potency in [2] and in [13] were 94.4 nM (active) and 756 nM (active), respectively. Further, the compound was called inactive in [4], in [9] and in [10].
Regarding `C[C@]12CC[C@H](O)C[C@H]1CC[C@@H]1[C@@H]2CC[C@]2(C)[C@@H](c3ccc(=O)oc3)C[C@H]3O[C@]132`, the Potency entry in test [1], in [3], in test [5], in test [6], in test [7] and in [8] was “inactive” in each case. The Potency result in test [11], in [12], in [17], in test [14], in test [15] and in test [16] was “inactive” throughout. The Potency is 2110 nM (active) in test [2] and 2680 nM (active) in test [13]. Further, the outcome in test [4] and in [9] was inactive.
`OCc1cccnc1`: the Potency result in [18], in test [19] and in test [20] was “inactive” in each case.
In the case of `CN(C)[C@H](Cc1ccccc1)c1ccccc1`, the Potency entry in test [1], in test [2], in [3], in test [5], in [6] and in [7] was “inactive” in each case. Besides, the Potency entry in [8], in test [11], in test [12], in [13], in test [17] and in test [14] was “inactive” each time. In addition, the Potency entry in test [15] and in test [16] was “inactive” throughout. Besides, the compound was classed as inactive in test [4], in test [9] and in test [10].
As to `CCN(CC)CCO[C@H]1CC[C@@]2(C)C(=CC[C@@H]3[C@@H]2CC[C@]2(C)C(=O)CC[C@@H]32)C1`, the Potency result in [1], in [2], in [3], in [5], in test [6] and in [7] was “inactive” each time. For the same compound, the Potency result in [8], in test [11], in test [12], in test [13], in [17] and in test [14] was “inactive” each time. Moreover, the Potency entry in test [15] and in test [16] was “inactive” throughout. For the same compound, the outcome in test [4] and in test [9] was inactive.
`Nc1ccc(N=Nc2ccccc2)c(N)n1`: the Potency result in test [18], in [19] and in [20] was “inactive” throughout.
